MCF10A rereplic: DNA re-replication induction in MCF 10a cells; MCF 10A DNA re-replication, Hoechst nuclear intensity, 48 h; Potency, µM (doses to about 46.1 µM), for the others: top-dose activity, positive = re-replication, actives largely listed as activators; 2.9% of 350,000 active; further: % of control where 0% means no effect; nearly all actives have a fitted effect of over 50% in size
SW480 rereplic: induces DNA re-replication in SW480 colon adenocarcinoma cells. SW480 DNA re-replication, Hoechst DNA content imaging, 48 h. Potency, µM (highest dose often 46.1 µM), for inactives: at the highest dose re-replication activation, actives largely listed as activators. 1.8% of 340,000 active. AID 624297; further: % of control where 0% means no effect; nearly all actives have a fitted effect of over 55% in size
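Hoechst fluorescence of nuclei (405 nm excitation, 500-530 nm emission) measured by plate-scanning imager after 48 hr compound exposure at 37 C; re-replication scored as increased number of nuclei with elevated intensity.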
KB-3-1 tox: KB-3-1 parental cell cytotoxicity; Potency, µM (doses to about 46.1 µM), usual class: cytotoxic; 1.4% of 400,000 active; AID 1347075; KB-3-1 viability, CellTiter-Glo ATP luminescence, 72 h; further: on the % scale 0 is the no-effect control and ±100 the full control effect; nearly all actives have a fitted effect of over 60% in size
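Cytotoxicity measured as CellTiter-Glo luminescence after 72 h at 37 C. Compound titrations were pinned onto drug-naive KB-3-1 parental adenocarcinoma cells grown in DMEM with 10% FBS, and normalized data fitted to concentration-response curves.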
PINK1 expr mod: PINK1 expression modulation | Potency, µM (titrated, usually from 76.6 µM), without a hit: at the top dose activation (PINK1 increase), usual class: activators | 0.2% of 410,000 active | PINK1 immunofluorescence, high-content cytometry, 24 h; active means well fitted activation curve with a large enough effect; inconclusive means small, poorly fitted or top-dose-only effect; cell line not stated here; further: % of control where 0% means no effect; nearly all actives have a fitted effect of over 65% in size
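Fluorescence from anti-PINK1 antibody, together with nuclear and cell stains, was scanned on a laser-scanning cytometer. Before staining, stable-line cells were incubated 24 hours with compounds at 5 concentrations; primary antibody 12 h at 10 degrees C.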
KB-V1 MDR tox: kills drug-selected multidrug resistant KB-V1 cells; KB-V1 MDR cells viability, CellTiter-Glo, 72 h; Potency, µM (doses to about 46.1 µM), usual class: cytotoxic; 3.4% of 400,000 active; AID 1347076; further: on the % scale 0 is the no-effect control and ±100 the full control effect; nearly all actives have a fitted effect of over 60% in size
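Potencies derive from concentration-effect curves fitted to normalized luminescence (CellTiter-Glo) of KB-V1 cells treated for 72 h at 37 degrees C in phenol-red-free DMEM containing 10% FBS.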
Numbers without * were called inactive; i = inactive; ? = inconclusive; . = not tested or not shown; ! = not active in a repeat; [ ] = remark or other dose. Shown are actives, neighbours in structure and some others; about 6.7% of the full set was active somewhere. Unless noted, the call rests on the fitted dose curve; in most records, active means well fitted curve in the direction sought with a large enough effect; inconclusive means small, poorly fitted or top-dose-only effect, or another doubt; inactive means no such curve, though single readings can be large; an effect the other way counts as inactive or inconclusive. Potency means the concentration at half of the fitted maximal effect.

SMILES | MCF10A rereplic | SW480 rereplic | KB-3-1 tox | PINK1 expr mod | KB-V1 MDR tox
Cc1ccc2nnc(Cl)n2n1 | -0.7% | -1.0% | i | -1.4% | i
Cc1c(C(=O)Nc2cccc(Cl)c2)c2ccccn2c1CCc1ccncc1 | 7.31µM* | ? | i | 1.3% | ?
COc1ccc(S(=O)(=O)N2CCN(CCC(=O)Nc3ccc(F)cc3)CC2)cc1 | 8.4% | ? | ? | -3.2% | 5.17µM*
CCOC(=O)c1cc(-c2ccc(OC)cc2)n(CCC(=O)NCc2ccc(OC)cc2)c1C | . | . | . | 1.6% | .
N#Cc1c(NC(=O)c2ccccc2Cl)n(Cc2ccccc2)c2nc3ccccc3nc12 | ? | 11.2µM* | ? | ? | ?
Cc1cccc(/C=C/c2onc(C)c2S(=O)(=O)N2CCC(C(=O)N3CCC(C)CC3)CC2)c1 | ? | 13.4% | 16.4µM*! | -1.7% | ?
CCOc1cccc(C2C=C(c3ccc4c(c3)OCO4)NC(c3ccc(Cl)cc3)N2)c1O (configuration not stated) | . | . | 10.3µM* | 0.1% | i
Cc1ccc(-c2noc(CNC(=O)c3ccc(C)c(Cl)c3)n2)cc1 | . | . | . | 6.2% | .
COc1cc(C)c(/C=C/C(C)=C/C=C/C(C)=C/C(=O)O)c(C)c1C | 8.2µM* | 8.8% | i | 2.3% | i
CC(C)=CCC/C(C)=C/CC/C(C)=C/CCC1(C)CCc2cc(O)ccc2O1 (configuration not stated) | . | . | . | 1.5% | .
COc1ccc(NS(=O)(=O)c2cc(NC(=O)c3cc(F)c(F)cc3Cl)ccc2N2CCOCC2)cc1 | -4.7% | ? | i | -0.4% | i
CC(=O)C1=C(c2cccc([N+](=O)[O-])c2)N(C(C)=O)n2c(C)nnc2S1 | 23.1µM* | ? | 14.6µM* | 0.5% | i
CC(=O)NCCNc1nc(NCC2CC2)nc2cc(-c3ccccc3)sc12 | . | . | i | 5.2% | i
COc1ccc(COc2cccnc2N)cc1 | 2.8% | -8.7% | i | -0.6% | i
Cc1nn(CC(=O)N2CCN(c3ccccc3)CC2)c(=O)c2cccn12 | 7.4% | -3.2% | i | 0.8% | i
CC(=O)NCCC(=O)Nc1nc(-c2c[nH]c3ccccc23)cs1 | 2.4% | -11.5% | i | 6.3% | i
C#CCN1C(C)=C(C(=O)OC)C(c2cccc([N+](=O)[O-])c2)C(C(=O)OCC)=C1C (configuration not stated) | 3.2% | 2.5% | i | 1.5% | 11.6µM*
COc1ccccc1/C=C/C(=O)NCC(=O)N/N=C/c1cc(Br)ccc1OC | ? | 13.8% | i | 1.3% | ?
Cc1ccc(-c2nc(C#N)c(NCCN3CCCCC3)o2)cc1 | 1.7% | 6.3% | i | -3.8% | 23.1µM*
CC(=O)C1=C(C)NC(SCC(=O)Nc2nc3ccccc3s2)=C(C#N)C1c1ccc(Cl)cc1 (configuration not stated) | 22.2% | 15.8µM* | ? | ? | ?
COc1ccccc1OCC(=O)NCC(c1cccs1)N1CCOCC1 (configuration not stated) | -4.5% | -0.9% | . | 2.8% | .
CC(C=NNc1ccc([N+](=O)[O-])cn1)=Cc1ccccc1 | 9.2% | ? | i | 28.2µM* | i
CCN1CCN(Cc2ccc(NC(=O)c3cc(NC(=O)c4ccc5n[nH]nc5c4)cc(OC)c3)cc2C(F)(F)F)CC1 | 7.2% | -3.3%[9.22 µM] | i | 0.9% | i
COc1ccccc1NS(=O)(=O)c1cc(NC(=O)COc2ccccc2F)ccc1N1CCOCC1 | 0.0% | -0.3% | i | -1.9% | 4.61µM*
CCc1sc(C(=O)Nc2cccc(C(C)=O)c2)cc1C | -1.0% | -223.2% | i | 0.6% | 20.6µM*
COC(=O)Cc1c(CSc2ccccc2)oc2ccc(O)c(CN(C)C)c12 | ? | -1.9% | i | 5.1% | i
O=C(CC(=O)c1ccncc1)c1ccccc1 | -2.7% | -6.5% | i | -2.0% | 18.4µM*
OC(CN1CCCCC1)Cn1c2ccccc2c2cc(Br)ccc21 (configuration not stated) | ? | ? | ? | -2.8% | 16.4µM*
